Screens (PubChem)
In the library only some 19% were active in any assay of this set; here they are far more common.
IL-1B inflam inh = qHTS for Inhibitors of Inflammasome Signaling: IL-1-beta AlphaLISA Primary Screen. 360,000 compounds, 4.7% hits. THP-1 LPS/ATP IL-1B secretion, AlphaLISA, 16 h; hits give low values. activity change, % at 57.5 µM. AID 743279, 2014; in the data active = activity change below about -50%; inconclusive = mostly about -30% to -49%
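Secreted IL-1B measured by AlphaLISA bead assay after 16 h compound exposure of THP-1 cells; compounds (final up to 57.5 uM) added 1 h before LPS (250 ng/mL) and ATP (1.25 mM) stimulation; lower signal means less secretion.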
HT1080 IDH1KD tx = qHTS for induction of synthetic lethality in tumor cells producing 2HG: qHTS for the HT-1080-IDH1KD cell line; HT-1080 IDH1 knockdown viability, ATP luminescence, 48 h; Potency, µM (highest dose often 46.1 µM), inactives show at the top dose activity, negative = toxicity, most hits filed as cytotoxic; 360,000 compounds, 2% hits; AID 686971, 2013;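 note: potency is the fitted concentration of half-maximal effect; 0% = DMSO wells and -100% = cell-free medium wells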
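CellTiter-Glo luminescence after 48 h compound exposure at 37 degrees C of IDH1-knockdown HT-1080 cells in 5% FBS RPMI. %Activity scaled between DMSO wells and cell-free media wells, with curves fitted and assigned curve classes.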
ELG1 repair inh = qHTS screen for small molecules that inhibit ELG1-dependent DNA repair in human embryonic kidney (HEK293T) cells expressing luciferase-tagged ELG1. HEK293T ELG1-luciferase reporter, luminescence, 16 h; DNA damage induced by 5-fluorouridine. Potency, µM (titrated, usually from 46.1 µM), for the others: top-dose activity change, negative = inhibition, most hits filed as inhibitors. 330,000 compounds, 2.3% hits. AID 504467, 2011; note: potency is the fitted concentration of half-maximal effect; nearly all actives have a fitted effect of over 55% in size
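Step one: seed 2,000 cells per well. Step two: pin-transfer compound or DMSO alongside 5-fluorouridine. Step three: incubate 16 hr, 37 °C, 5% CO2. Step four: add ONE-Glo, wait 30 min, read luminescence.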
TDP1 cell noCPT = qHTS for Inhibitors of human tyrosyl-DNA phosphodiesterase 1 (TDP1): qHTS in cells in absence of CPT; DT40 Tdp1-/- hTDP1 cells, no CPT, ATP luminescence, 48 h; Potency, µM (doses to about 46.2 µM), for inactives: at the highest dose activity change, negative = growth inhibition, hits mostly inhibitors; 420,000 compounds, 15% hits; note: potency is the fitted concentration of half-maximal effect; nearly all actives have a fitted effect of over 55% in size
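Growth of hTDP1-complemented DT40 Tdp1-knockout cells is measured by ATP luminescence after at least 48 hr compound exposure at 37 °C, with DMSO substituting for the 20 nM CPT used in the parallel screen.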
HT1080NT lethal = qHTS for induction of synthetic lethality in tumor cells producing 2HG: qHTS for the HT-1080-NT fibrosarcoma cell line | AID 686970, 2013 | 360,000 compounds, 1.6% hits | HT-1080-NT fibrosarcoma viability, CellTiter-Glo ATP luminescence, 48 h | Potency, µM (top dose mostly 46.1 µM), for the others: top-dose activity, negative = less viability, most hits filed as cytotoxic;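 note: NT is the 2HG producing partner of a matched IDH1 knockdown line; potency is the fitted concentration of half-maximal effect; 0% = DMSO-treated cells and -100% = media-only wells without cells; nearly all actives have a fitted effect of over 55% in size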
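HT-1080-NT fibrosarcoma cells (2HG-overproducing), 750 cells/well in RPMI with 5% FBS, dosed after 2 h and incubated 48 h at 37C. CellTiter-Glo luminescence normalized to DMSO and no-cell wells; concentration-response curves fitted and classed.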
TDP1 cell CPT = qHTS for Inhibitors of human tyrosyl-DNA phosphodiesterase 1 (TDP1): qHTS in cells in presence of CPT; chicken DT40 Tdp1-/-;hTDP1 cells + 20 nM CPT, ATP luminescence, 48 h; Potency, µM (series often up to 46.2 µM), inactives show at the highest dose activity change, negative = growth inhibition, usual class: inhibitors; 420,000 compounds, 12% hits; note: potency is the fitted concentration of half-maximal effect; nearly all actives have a fitted effect of over 55% in size
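Chicken DT40 Tdp1-/- cells stably complemented with human TDP1 were seeded at 400 cells/well in medium containing 20 nM camptothecin, exposed to pin-transferred compounds, and grown at 37 °C for at least 48 hr. Viability was read as ATP luminescence.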
An asterisk follows results filed as active; u = inconclusive; x = not tested or not shown; [ ] = remark or other dose. Unless noted, calls come from the whole dose curve; as a rule, active = well fitted curve in the direction sought with a large enough effect; inconclusive = small, poorly fitted or top-dose-only effect, or another doubt; inactive = no such curve, though single readings can be large; an effect the other way counts as inactive or inconclusive. Unless noted, % is set by controls: 0 for no effect and ±100 for the full control effect.

SMILES	IL-1B inflam inh	HT1080 IDH1KD tx	ELG1 repair inh	TDP1 cell noCPT	HT1080NT lethal	TDP1 cell CPT
CCOc1ccccc1NC(=O)c1nn(-c2ccc(C)cc2)c(=O)n(C)c1=O	x	x	x	-14%	x	-25%
COc1ccccc1CN(C)C(=O)c1cccc(S(=O)(=O)N2CCCc3ccccc32)c1	-29	-7%	u	12µM*	0%	u
COc1ccc(CCNC(=O)c2cc3c(=O)n4ccccc4nc3n(CCCN3CCOCC3)c2=N)cc1OC	-3	-7%	u	3%	-2%	-20%
O=C(NCc1cccnc1)c1ccc(S(=O)(=O)N2CCCCC2)cc1	8	-1%	8%	u	6%	u
O=c1c(-c2cccs2)nc2cnc(N3CCNCC3)nc2n1Cc1cccs1	x	x	x	13µM*	x	7.3µM*
Cn1cc(CNCc2cn[nH]c2-c2ccc(F)cc2)c(-c2ccc3c(c2)OCCO3)n1	-8	0%	0%	4%	4%	-11%
O=S(=O)(c1ccc2nc(Nc3ccc(Br)cc3F)ccc2c1)N1CCCC1	x	x	x	-22%	x	-19%
Cc1ccc(C(=O)c2cc([N+](=O)[O-])ccc2N2CCCCC2)c(C)c1	-9	u	17%	0.65µM*	u	1µM*
COc1cc(OCc2ccccc2)c(OC)c(OCc2ccccc2)c1	4	-6%	x	u	1%	21µM*
CCOC(=O)[C@]12CCC=C1N(CCC1=CCCCC1)C(=O)[C@H](CC(=O)N1CCCCC1)C2	22	17%	x	13µM*	12%	18µM*
CCCCN(Cc1ccco1)C(=O)C1CCCN(c2ncnc3c2nc2n3CCCCC2)C1 (stereo unspecified)	-13	u	-25%	15µM*	u	16µM*
N#CC1C(=O)NC(c2ccccc2)=CC1c1ccccc1 (stereo unspecified)	-10	-2%	x	-15%	-12%	-3%
COc1ccc(C(=O)Nc2cc(-c3nn4c(C)nnc4s3)ccc2C)cc1	21	-8%	-2%	-17%	-14%	-25%
COc1ccc(-c2nc(CSCC(=O)N3CCN(c4ccc(OC)cc4)CC3)c(C)o2)cc1	x	x	x	10µM*	x	u
Cc1ccc(Cl)cc1N1CCN(c2nc3ccc(C(=O)c4ccccc4)cc3n3cnnc23)CC1	x	x	x	23µM*	x	18µM*
Cc1ccc(Cl)cc1N1CCN(C(=O)c2ccc3c(c2)CCN3S(C)(=O)=O)CC1	x	x	-23%	x	x	x
COc1ccccc1Nc1ccc(C(=O)NCc2cccs2)cn1	-20	18%	u	-9%	23%	0%
Cc1ccc(S(=O)(=O)N(C)C[C@H]2OCCCC[C@@H](C)Oc3ccc(N(C)C)cc3C(=O)N([C@H](C)CO)C[C@@H]2C)cc1	4	-8%	x	21µM*	-4%	u
CCc1nnc(NC(=O)CN2CCC(O)(c3ccccc3OC)CC2)s1	18	0%[9.24 µM]	12%	-6%	1%	-23%
Cc1ccc(C2c3c(oc4ccccc4c3=O)C(=O)N2c2nnc(C)s2)cc1 (stereo unspecified)	x	x	x	21µM*	x	13µM*
CCc1cc(C(=O)NC2CCCN(Cc3ccccc3F)C2)n(C)n1 (stereo unspecified)	35	-4%	u	9.2µM*	-2%	6.5µM*
CC(Oc1cccnc1[N+](=O)[O-])C(=O)Nc1ccc(Cl)cn1 (stereo unspecified)	12	2%	18%	-6%	18%	-5%
COC(=O)[C@]12CCCCC=C1N(Cc1cccc3ccccc13)C(=O)[C@H](CC(=O)NCCC(C)C)C2	-16	u	x	15µM*	u	18µM*
CC(C)C(=O)Nc1nnc(S(=O)(=O)N(C)Cc2ccc(F)cc2)s1	x	x	x	-12%	x	-21%
Cc1ccc(Nc2nc(N)c([N+](=O)[O-])c(NCc3ccco3)n2)cc1C	-71*	u	u	u	-25%	26µM*
SMILES	IL-1B inflam inh	HT1080 IDH1KD tx	ELG1 repair inh	TDP1 cell noCPT	HT1080NT lethal	TDP1 cell CPT
O=C(CSc1nc2ccccc2o1)NC1CCS(=O)(=O)C1 (stereo unspecified)	1	20%	-1%	-9%	17%	-10%
O=c1[nH]c2ccc(Cl)cc2c(-c2ccccc2)c1CN1CCOCC1	-5	u	-6%	21µM*	u	u
CC(=O)c1c(C)[nH]c(C(=O)OC(C)C(=O)Nc2ccc(C)c(S(=O)(=O)N3CCOCC3)c2)c1C (stereo unspecified)	40	-15%	-21%	29µM*	-8%	23µM*
Cc1ccc(NC(=O)c2ccc3nc(N4CCOCC4)sc3c2)c(Cl)c1	-9	3%	u	u	-2%	-12%
Cc1ccc(-c2cc(NC(=O)COc3c(C)cc(C)cc3C)on2)cc1	x	x	x	2%	x	-3%
CCc1ccc(-c2nc(CN3CCCC(C(=O)N4CCN(c5cc(Cl)ccc5C)CC4)C3)c(C)o2)cc1 (stereo unspecified)	x	x	x	3.3µM*	x	6.5µM*
COC(=O)c1ccc2c(c1)C(NC(C)=O)CCc1cc(OC)c(OC)c(OC)c1-2 (stereo unspecified)	-73*	u	x	0.021µM*	0.0065µM*	0.018µM*
O=C(Nc1ccc(NC(=O)c2ccccc2)c2ccccc12)c1ccccc1	-8	-16%	x	-7%	u	-11%
CCCCCCCCN1C(=O)[C@H](CC(=O)NCCC(C)C)C[C@@]2(C(=O)OC)CCCCC=C12	-60*	-26%	x	16µM*	u	u
O=C(O)C1C2CCC(O2)C1C(=O)Nc1ccc(F)c(Cl)c1 (stereo unspecified)	10	-16%	u	-6%	-3%	12%
CSCCC(NS(=O)(=O)c1ccc2c(c1)OCCO2)C(=O)NCCc1ccccn1 (stereo unspecified)	-5	8%	-7%	-2%	10%	-8%
CCCN1Cc2cccc(C(=O)Nc3ccc(OC)cc3OC)c2C1=O	x	x	x	23µM*	x	u
CC(C)Cn1c(/C=N/Nc2nc3ccccc3[nH]2)nc2ccccc21	62	u	17%	3.3µM*	u	3.7µM*
O=C(c1cnn2c(C(F)(F)F)cc(-c3ccccc3)nc12)N1CCOCC1	-9	-5%[9.24 µM]	-5%	-18%	-5%	u
CCCCNC(C(=O)Nc1ccc(Cl)c([N+](=O)[O-])c1)c1ccccc1 (stereo unspecified)	u	-6%	-2%	21µM*	-16%	u
CC(=O)NCC(c1cccs1)S(=O)(=O)c1ccc(F)cc1 (stereo unspecified)	0	4%	5%	-1%	11%	2%
